Source: the supplement of paper PMC10849652
About 7,900 targets were measured; listed, in parts, are those with a hit and a random draw of the rest. About 0.6% of all pairs of compound and target were hits. A number with no mark means an inactive call.

Experiments:
Assay in all cases: log2 fold change, soluble protein after heating vs DMSO (PISA); higher = thermal stabilisation; K562 cells, 10 uM, 30 min; active = over 0.2 and 3.5 SD of the protein, either way, in both replicates (recomputed)
[1] = compound: NC(=O)Nc1cc(-c2cccc(F)c2)sc1C(=O)N[C@H]1CCCNC1
In short: (§1)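 K562 cells (2×10^6 cells/mL) were treated with 10 μM compound for 30 min, and aliquots were heated for 3 min over 48°C-58°C. Pooled aliquots were extracted in PBS with 0.5% NP-40 at 4°C, and the supernatant after 21,000xg for 90 min was measured by TMTpro 16plex LC-MS/MS with channel sums equalised. Reported thermal stability, relative to control samples and from duplicates, is a log2 fold change.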

[2] = compound: NC(=O)c1cnc(N[C@@H]2CCCC[C@@H]2N)nc1Nc1cccc(-n2nccn2)c1
In short: as §1

[3] = compound: NCC(=O)Nc1ccc(-n2nc(C(F)(F)F)cc2-c2ccc3c(ccc4ccccc43)c2)cc1
In short: as §1

entinostat = compound: Nc1ccccc1NC(=O)c1ccc(CNC(=O)OCc2cccnc2)cc1 [entinostat]
In short: as §1

citarinostat = compound: O=C(CCCCCCNC(=O)c1cnc(N(c2ccccc2)c2ccccc2Cl)nc1)NO [citarinostat]
In short: as §1

[4] = compound: O=C1NC(=O)C(c2cnc3ccccn23)=C1c1cn2c3c(cc(F)cc13)CN(C(=O)N1CCCCC1)CC2
In short: as §1

[5] = compound: c1cc(OCCN2CCCCC2)cc(-c2n[nH]c3ccc(-c4nnc[nH]4)cc23)c1
In short: as §1

entospletinib = compound: c1cn2cc(-c3ccc4cn[nH]c4c3)nc(Nc3ccc(N4CCOCC4)cc3)c2n1 [entospletinib]
In short: as §1

vorinostat = compound: O=C(CCCCCCC(=O)Nc1ccccc1)NO [vorinostat]
In short: as §1

[6] = compound: NC1(c2ccc(-c3nc4ccn5c(=O)[nH]nc5c4cc3-c3ccccc3)cc2)CCC1
In short: as §1

silmitasertib = compound: O=C(O)c1ccc2c(c1)nc(Nc1cccc(Cl)c1)c1ccncc12 [silmitasertib]
In short: as §1

TMEM128 (UniProt Q5BJH2)
Chain of UniProt Q5BJH2 (Q5BJH2 whole entry, looked up): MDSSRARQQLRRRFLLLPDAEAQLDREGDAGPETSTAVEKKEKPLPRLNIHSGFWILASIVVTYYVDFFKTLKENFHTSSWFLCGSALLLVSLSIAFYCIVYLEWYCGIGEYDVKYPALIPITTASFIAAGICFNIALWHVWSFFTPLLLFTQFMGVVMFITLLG
log2 fold change [1]: -0.059 | log2 fold change [2]: -0.167 | log2 fold change [3]: -0.092 | log2 fold change (entinostat): -0.036 | log2 fold change (citarinostat): -0.131 | log2 fold change [4]: -0.037 | log2 fold change [5]: -0.07 | log2 fold change (entospletinib): 0.018

TOM1L2 (UniProt Q6ZVM7)
Chain of UniProt Q6ZVM7 (Q6ZVM7 whole entry, looked up): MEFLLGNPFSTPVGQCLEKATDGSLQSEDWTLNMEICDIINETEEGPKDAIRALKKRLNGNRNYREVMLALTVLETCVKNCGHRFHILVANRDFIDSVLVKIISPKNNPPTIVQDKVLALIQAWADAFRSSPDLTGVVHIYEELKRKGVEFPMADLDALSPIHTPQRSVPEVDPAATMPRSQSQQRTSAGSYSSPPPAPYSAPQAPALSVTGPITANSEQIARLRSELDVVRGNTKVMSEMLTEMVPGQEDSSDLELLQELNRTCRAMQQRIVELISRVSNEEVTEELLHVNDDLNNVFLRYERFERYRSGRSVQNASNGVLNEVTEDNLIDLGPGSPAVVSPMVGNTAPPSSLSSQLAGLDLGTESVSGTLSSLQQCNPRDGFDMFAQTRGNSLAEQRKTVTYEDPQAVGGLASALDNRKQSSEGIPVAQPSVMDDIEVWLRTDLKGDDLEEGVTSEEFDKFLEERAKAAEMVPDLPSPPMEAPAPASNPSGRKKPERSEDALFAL
log2 fold change [1]: 0.089 | log2 fold change [2]: -0.136 | log2 fold change [3]: -0.098 | log2 fold change (entinostat): 0.036 | log2 fold change [4]: -0.043

WDR4 isoform 3 (UniProt P57081)
Chain of UniProt P57081 (P57081 whole entry, looked up): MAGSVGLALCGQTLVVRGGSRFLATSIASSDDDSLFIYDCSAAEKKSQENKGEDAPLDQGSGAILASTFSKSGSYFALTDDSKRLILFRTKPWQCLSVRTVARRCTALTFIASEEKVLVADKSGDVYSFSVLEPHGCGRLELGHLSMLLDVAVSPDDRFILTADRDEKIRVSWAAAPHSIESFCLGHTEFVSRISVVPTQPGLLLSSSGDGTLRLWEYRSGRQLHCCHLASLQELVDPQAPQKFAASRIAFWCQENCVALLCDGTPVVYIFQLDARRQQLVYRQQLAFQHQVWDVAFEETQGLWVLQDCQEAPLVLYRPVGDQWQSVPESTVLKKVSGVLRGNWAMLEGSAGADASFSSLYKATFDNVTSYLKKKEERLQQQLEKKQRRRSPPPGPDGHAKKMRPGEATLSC
log2 fold change [1]: -0.103 | log2 fold change (entinostat): -0.02 | log2 fold change (vorinostat): -0.118 | log2 fold change [4]: -0.135

TRIQK (UniProt Q629K1)
log2 fold change [1]: 0.013 | log2 fold change [6]: -0.044 | log2 fold change (entinostat): -0.083 | log2 fold change (silmitasertib): 0 | log2 fold change [4]: -0.235

TMEM104 (UniProt Q8NE00)
Chain of UniProt Q8NE00 (Q8NE00 whole entry, looked up): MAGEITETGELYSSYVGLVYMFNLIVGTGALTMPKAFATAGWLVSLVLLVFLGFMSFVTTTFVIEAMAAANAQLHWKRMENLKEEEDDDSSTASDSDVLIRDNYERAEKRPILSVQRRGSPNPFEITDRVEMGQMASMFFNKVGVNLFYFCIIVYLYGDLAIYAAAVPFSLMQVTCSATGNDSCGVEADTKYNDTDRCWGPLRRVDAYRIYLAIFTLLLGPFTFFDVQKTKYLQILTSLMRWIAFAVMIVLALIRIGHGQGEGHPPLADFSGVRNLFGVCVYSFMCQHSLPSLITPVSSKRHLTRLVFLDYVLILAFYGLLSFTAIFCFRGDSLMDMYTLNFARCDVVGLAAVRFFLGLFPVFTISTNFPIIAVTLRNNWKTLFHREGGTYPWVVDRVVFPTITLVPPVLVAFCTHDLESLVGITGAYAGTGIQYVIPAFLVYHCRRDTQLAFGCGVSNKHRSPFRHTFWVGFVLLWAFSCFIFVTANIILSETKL
log2 fold change [2]: 0.08 | log2 fold change [6]: 0.232 | log2 fold change (vorinostat): 0.068 | log2 fold change (citarinostat): -0.063 | log2 fold change (silmitasertib): 0.097 | log2 fold change [4]: 0.143 | log2 fold change [5]: -0.051 | log2 fold change (entospletinib): 0.001

TUBA4A (UniProt C9JJQ8)
log2 fold change [1]: -0.035 | log2 fold change [3]: 0.053 | log2 fold change (entinostat): 0.093 | log2 fold change (citarinostat): 0.039 | log2 fold change [5]: 0.206 | log2 fold change (entospletinib): -0.27

TXNRD1 isoform 7 (UniProt Q16881)
log2 fold change [1]: -0.083 | log2 fold change [3]: -0.214 | log2 fold change (entinostat): 0.065 | log2 fold change (vorinostat): 0.21 | log2 fold change (citarinostat): -0.171 | log2 fold change [4]: -0.227 | log2 fold change [5]: 0.171 | log2 fold change (entospletinib): 0.04

VDAC1 (UniProt C9JI87)
log2 fold change [1]: -0.145 | log2 fold change [2]: -0.166 | log2 fold change [6]: -0.065 | log2 fold change (entinostat): -0.158 | log2 fold change (citarinostat): -0.153 | log2 fold change (silmitasertib): 0.024 | log2 fold change [4]: -0.09 | log2 fold change [5]: 0.044 | log2 fold change (entospletinib): -0.088

TRIM5 (UniProt Q9C035)
Chain of UniProt Q9C035 (Q9C035 whole entry, looked up): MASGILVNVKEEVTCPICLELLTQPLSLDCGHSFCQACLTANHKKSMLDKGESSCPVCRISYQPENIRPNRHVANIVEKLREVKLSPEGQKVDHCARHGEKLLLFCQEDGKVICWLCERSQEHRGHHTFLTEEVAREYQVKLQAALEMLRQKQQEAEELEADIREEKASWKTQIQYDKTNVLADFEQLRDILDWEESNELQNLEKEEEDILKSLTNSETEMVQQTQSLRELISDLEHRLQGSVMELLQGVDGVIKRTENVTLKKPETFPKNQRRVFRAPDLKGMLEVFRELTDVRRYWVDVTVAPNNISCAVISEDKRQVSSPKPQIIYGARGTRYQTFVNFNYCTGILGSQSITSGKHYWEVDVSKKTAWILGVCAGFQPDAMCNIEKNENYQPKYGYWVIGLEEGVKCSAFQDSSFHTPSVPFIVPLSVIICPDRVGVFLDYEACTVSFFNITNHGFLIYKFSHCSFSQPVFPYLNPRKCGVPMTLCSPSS
log2 fold change [1]: -0.219 | log2 fold change [2]: -0.085 | log2 fold change [3]: -0.006 | log2 fold change (entinostat): 0.137 | log2 fold change [4]: 0.024

UBE2J2 isoform 3 (UniProt Q8N2K1)
Chain of UniProt Q8N2K1 (Q8N2K1 whole entry, looked up): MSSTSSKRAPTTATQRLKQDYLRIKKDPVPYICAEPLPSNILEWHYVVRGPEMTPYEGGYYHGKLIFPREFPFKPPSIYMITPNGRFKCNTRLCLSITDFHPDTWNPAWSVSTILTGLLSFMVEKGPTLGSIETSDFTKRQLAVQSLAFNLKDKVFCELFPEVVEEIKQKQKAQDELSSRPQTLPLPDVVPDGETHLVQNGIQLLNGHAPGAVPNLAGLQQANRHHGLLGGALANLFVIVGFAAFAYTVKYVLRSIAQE
log2 fold change [1]: -0.072 | log2 fold change [2]: 0.028 | log2 fold change [3]: 0.213 | log2 fold change (entinostat): -0.067 | log2 fold change (vorinostat): 0.156 | log2 fold change (citarinostat): 0.1 | log2 fold change [4]: -0.299 | log2 fold change [5]: -0.039 | log2 fold change (entospletinib): -0.028

WARS1 (UniProt G3V5U1)
log2 fold change [1]: -0.609 | log2 fold change [6]: -0.142 | log2 fold change (entinostat): -0.218 | log2 fold change (citarinostat): -0.608 | log2 fold change (silmitasertib): 0.297 | log2 fold change [4]: -0.761 | log2 fold change [5]: -0.083 | log2 fold change (entospletinib): 0.342

TTC26
log2 fold change [3]: 0.006

WARS1 (UniProt G3V3P2)
log2 fold change [1]: -0.196 | log2 fold change (entinostat): -0.074

TUT4 (UniProt Q5TAX3)
log2 fold change [1]: 0.028 | log2 fold change [6]: 0.07 | log2 fold change [3]: -0.349 | log2 fold change (entinostat): 0.004 | log2 fold change (vorinostat): -0.032 | log2 fold change (citarinostat): -0.161 | log2 fold change (silmitasertib): 0.094 | log2 fold change [4]: 0.322 | log2 fold change [5]: -0.063 | log2 fold change (entospletinib): 0.066

USP48 (UniProt Q86UV5)
Chain of UniProt Q86UV5 (Q86UV5 whole entry, looked up): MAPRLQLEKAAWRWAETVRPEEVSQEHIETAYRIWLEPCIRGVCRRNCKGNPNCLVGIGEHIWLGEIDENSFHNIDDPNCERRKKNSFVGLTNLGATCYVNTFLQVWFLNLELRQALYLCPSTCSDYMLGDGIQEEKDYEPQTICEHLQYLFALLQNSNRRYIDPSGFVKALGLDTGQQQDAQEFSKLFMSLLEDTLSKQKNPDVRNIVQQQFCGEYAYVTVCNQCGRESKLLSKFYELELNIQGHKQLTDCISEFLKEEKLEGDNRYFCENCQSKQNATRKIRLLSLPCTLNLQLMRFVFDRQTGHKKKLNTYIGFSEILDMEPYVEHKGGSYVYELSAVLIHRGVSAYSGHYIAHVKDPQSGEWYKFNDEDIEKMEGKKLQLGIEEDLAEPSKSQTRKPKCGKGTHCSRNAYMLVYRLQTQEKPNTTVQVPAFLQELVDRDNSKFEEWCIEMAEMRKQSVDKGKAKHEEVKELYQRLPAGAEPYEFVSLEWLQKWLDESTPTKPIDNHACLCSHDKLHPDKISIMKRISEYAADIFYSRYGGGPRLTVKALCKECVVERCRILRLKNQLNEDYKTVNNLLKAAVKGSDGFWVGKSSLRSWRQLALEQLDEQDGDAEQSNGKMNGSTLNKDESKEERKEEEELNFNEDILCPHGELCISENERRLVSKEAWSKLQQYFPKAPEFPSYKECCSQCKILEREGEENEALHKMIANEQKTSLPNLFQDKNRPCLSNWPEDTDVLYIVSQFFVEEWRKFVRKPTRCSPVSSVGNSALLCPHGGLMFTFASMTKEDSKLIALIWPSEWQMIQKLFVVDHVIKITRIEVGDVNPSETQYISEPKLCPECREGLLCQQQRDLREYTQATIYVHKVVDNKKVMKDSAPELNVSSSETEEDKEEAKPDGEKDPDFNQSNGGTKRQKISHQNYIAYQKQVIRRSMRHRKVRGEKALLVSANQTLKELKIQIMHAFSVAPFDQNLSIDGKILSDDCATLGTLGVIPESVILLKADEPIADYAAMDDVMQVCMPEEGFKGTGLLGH
log2 fold change [1]: -0.077 | log2 fold change [6]: -0.242 | log2 fold change (entinostat): 0.164 | log2 fold change (citarinostat): -0.024 | log2 fold change (silmitasertib): 0.185 | log2 fold change [5]: 0.076 | log2 fold change (entospletinib): -0.055

UBXN10 (UniProt Q96LJ8)
Chain of UniProt Q96LJ8 (Q96LJ8 whole entry, looked up): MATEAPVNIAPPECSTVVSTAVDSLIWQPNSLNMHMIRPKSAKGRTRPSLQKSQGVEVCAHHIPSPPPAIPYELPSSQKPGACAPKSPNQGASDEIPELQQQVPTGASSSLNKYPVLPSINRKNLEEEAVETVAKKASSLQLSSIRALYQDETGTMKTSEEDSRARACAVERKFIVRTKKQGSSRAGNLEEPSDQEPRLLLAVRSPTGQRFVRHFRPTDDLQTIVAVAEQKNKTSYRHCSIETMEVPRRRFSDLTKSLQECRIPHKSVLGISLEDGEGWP
log2 fold change [1]: 0.062 | log2 fold change [6]: 0.102 | log2 fold change [3]: -0.426 (active) | log2 fold change (entinostat): -0.069 | log2 fold change (vorinostat): 0.136 | log2 fold change (citarinostat): -0.121 | log2 fold change (silmitasertib): -0.006 | log2 fold change [4]: -0.031 | log2 fold change [5]: 0.037 | log2 fold change (entospletinib): 0.013

TRIM23 (UniProt P36406)
Chain of UniProt P36406 (P36406 whole entry, looked up): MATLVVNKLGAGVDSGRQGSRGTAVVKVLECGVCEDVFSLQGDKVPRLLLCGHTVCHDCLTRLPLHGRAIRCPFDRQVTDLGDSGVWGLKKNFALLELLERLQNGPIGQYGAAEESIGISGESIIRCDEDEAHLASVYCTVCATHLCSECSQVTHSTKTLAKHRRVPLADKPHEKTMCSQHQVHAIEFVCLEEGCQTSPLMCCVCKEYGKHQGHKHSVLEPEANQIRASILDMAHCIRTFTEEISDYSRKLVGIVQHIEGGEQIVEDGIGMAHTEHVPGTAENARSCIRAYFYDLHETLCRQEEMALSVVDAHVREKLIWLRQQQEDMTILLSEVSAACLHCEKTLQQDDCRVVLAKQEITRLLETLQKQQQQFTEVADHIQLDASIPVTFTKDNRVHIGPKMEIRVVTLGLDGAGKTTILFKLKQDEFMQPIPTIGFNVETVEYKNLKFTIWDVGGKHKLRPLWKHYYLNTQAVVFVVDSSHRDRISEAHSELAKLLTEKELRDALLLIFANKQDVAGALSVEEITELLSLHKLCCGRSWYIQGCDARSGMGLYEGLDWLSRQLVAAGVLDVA
log2 fold change [1]: -0.025 | log2 fold change [6]: -0.02 | log2 fold change [3]: -0.083 | log2 fold change (entinostat): -0.01 | log2 fold change (vorinostat): 0.06 | log2 fold change (citarinostat): 0.015 | log2 fold change (silmitasertib): -0.044 | log2 fold change [5]: -0.026 | log2 fold change (entospletinib): -0.041

VWA3B isoform 6 (UniProt Q502W6)
log2 fold change [2]: -0.271 | log2 fold change [6]: -0.023 | log2 fold change [3]: -0.059 | log2 fold change (vorinostat): 0.076 | log2 fold change (citarinostat): -0.128 | log2 fold change (silmitasertib): 0.162 | log2 fold change [4]: -0.009 | log2 fold change [5]: -0.076 | log2 fold change (entospletinib): -0.237

TMEM8A (UniProt Q9HCN3)
Chain of UniProt Q9HCN3 (Q9HCN3 whole entry, looked up): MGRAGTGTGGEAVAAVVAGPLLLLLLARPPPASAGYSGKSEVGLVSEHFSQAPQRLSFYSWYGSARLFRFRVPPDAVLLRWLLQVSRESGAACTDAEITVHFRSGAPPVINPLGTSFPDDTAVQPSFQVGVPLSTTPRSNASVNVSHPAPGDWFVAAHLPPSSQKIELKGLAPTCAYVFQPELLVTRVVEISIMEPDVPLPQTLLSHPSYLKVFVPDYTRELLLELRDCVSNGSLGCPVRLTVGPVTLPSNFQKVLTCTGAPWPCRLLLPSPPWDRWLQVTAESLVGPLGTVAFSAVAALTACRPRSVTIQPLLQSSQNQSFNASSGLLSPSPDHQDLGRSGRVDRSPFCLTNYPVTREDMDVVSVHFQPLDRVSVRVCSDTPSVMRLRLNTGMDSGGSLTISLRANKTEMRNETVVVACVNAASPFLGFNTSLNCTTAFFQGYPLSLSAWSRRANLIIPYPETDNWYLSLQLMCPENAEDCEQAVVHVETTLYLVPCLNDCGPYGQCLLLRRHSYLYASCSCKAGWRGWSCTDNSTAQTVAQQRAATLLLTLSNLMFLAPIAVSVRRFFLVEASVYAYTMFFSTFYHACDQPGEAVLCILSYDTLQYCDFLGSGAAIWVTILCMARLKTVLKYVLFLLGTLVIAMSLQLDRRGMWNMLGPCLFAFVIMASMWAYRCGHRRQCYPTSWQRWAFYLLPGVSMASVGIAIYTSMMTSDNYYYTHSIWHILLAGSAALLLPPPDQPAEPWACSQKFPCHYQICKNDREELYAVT
log2 fold change [1]: -0.059 | log2 fold change [6]: -0.393 | log2 fold change [3]: -0.048 | log2 fold change (entinostat): -0.485 | log2 fold change (vorinostat): -0.077 | log2 fold change (citarinostat): -0.037 | log2 fold change (silmitasertib): 0.053 | log2 fold change [5]: -0.056 | log2 fold change (entospletinib): -0.002
